Records with an inconclusive call do not appear. Activity calls are given as the source filed them. Calls follow the shape of the dose curve; as a rule, active = well fitted curve in either direction with a large enough effect (not every such curve was filed as active); inconclusive = small, poorly fitted or top-dose-only effect, or another doubt; inactive = flat fitted curve, though single readings scatter.
assay: NFAT Signaling Pathway (AID 444); conditions: Jurkat NFAT-bla M1, carbachol, beta-lactamase ratio, 5 h; at 17.2 µM (top of the series) unless noted
Source text: NCGC Assay Overview: The nuclear factor of activated T cells (NFAT) family of transcription factors has been found primarily in most immune system cells and some other non-immune cells. NFAT plays the immunomodulatory role, primarily in T-cell activation and differentiation. NFAT target genes are also involved in the regulation of apoptosis and differentiation in non-immune cell types. The NFAT sequence was engineered to the upstream of the ?-lactamase reporter gene and transfected into Jurkat cells with co-transfection of muscarinic receptor1 [provided by Invitrogen Corp]. When an extracellular stimulus, such as carbachol, binds to the GPCR M1 receptor, it stimulates a signaling cascade that activates NFAT response element and ?-lactamase expression by phosphorylating the NFAT binding protein. This cell based ?-lactamase reporter gene assay can accurately monitor any changes occurring along the NFAT pathway, and can be used for screening small molecule inhibitor or activator upon activation by carbachol EC50 concentration. A small molecular library were screened in a titration series resulting in AC50s (can be either IC50s or EC50s).
NCGC Assay Protocol Summary: The cells were prepared in RPMI 1640 medium containing 0.1% dialyzed FBS and 25 mM HEPES at 1.6 x 10^6cell/ml. The assay was performed in 1536-well plate format as follows: 5 ul of cell preparation 23 nl of compounds 1ul of carbachol (final concentration 1 uM) Briefly centrifuge the plates and incubate at 37 °C for 5 hours 1 ul of CCF4 dye mixture Incubate the plates at RT for 1 hour Read the plate in EnVision plate reader (Ex= 405nm, and Em1=460nm and Em2=530nm). The %Activity was determined from the ratio of 460nm/530nm. Data normalization and AC50 calculations were accomplished using GeneData software.
% is scaled to controls: 0 for no effect and ±100 for the full control effect.

Question: Which activity change, negative = inhibition does the source give for `CCOc1ccc(/C(O)=C2/C(=O)C(=O)N(c3nc(C)c(C)s3)C2c2ccco2)cc1` (stereo not given) here?
Answer: The activity change, negative = inhibition was 20.9% (inactive).

Question: For `CN(C)c1nc(OCCOC(=O)Nc2ccc(Cl)cc2Cl)nc(N(C)C)n1`, which activity change, negative = inhibition is on record?
Answer: The activity change, negative = inhibition was -3.72% (inactive).

Question: Which activity change, negative = inhibition does the source give for `CC(C)C1C(C#N)=C(N)Oc2n[nH]c(C(C)(C)C)c21` (stereo not given) here?
Answer: Its activity change, negative = inhibition is -6.87% (inactive).

Question: Which activity change, negative = inhibition does the source give for `CC(=Nc1ccc(C)c(C)c1)C1=C(O)CCC1=O` here?
Answer: The activity change, negative = inhibition was -8.58% (inactive).

Question: Which activity change, negative = inhibition does the source give for `S=c1[nH]nc(-c2ccccc2)n1Cc1ccccc1` here?
Answer: The activity change, negative = inhibition was -11.2% (inactive).

Question: For `Cn1c(NCc2ccccc2)nc2c1c(=O)n(Cc1ccccc1)c(=O)n2C`, which activity change, negative = inhibition is on record?
Answer: Its activity change, negative = inhibition is -0.651% (inactive).

Question: Which activity change, negative = inhibition does the source give for `COC(=O)C1=C(C)OC(N)=C(C#N)C1c1ccc(OC)c(OC)c1OC` (stereo not given) here?
Answer: The activity change, negative = inhibition was -15.6% (inactive).

Question: Which activity change, negative = inhibition does the source give for `NC(=S)c1ccc[n+]([C@@H]2O[C@@H](COP(=O)([O-])OP(=O)(O)OC[C@@H]3O[C@@H](n4cnc5c(N)ncnc54)[C@@H](OP(=O)(O)O)[C@H]3O)[C@@H](O)[C@H]2O)c1` here?
Answer: Its activity change, negative = inhibition is -7.28% [at 38 µM] (inactive).

Question: With `COc1ccccc1C1(CC(=O)N2CCOCC2)CCOC(C(C)C)C1` (stereo not given) as the compound, how does the activity change, negative = inhibition read?
Answer: Its activity change, negative = inhibition is 13.2% (inactive).

Question: Which activity change, negative = inhibition does the source give for `Cc1cc(N/C=C/C(=O)c2cccc3ccccc23)no1` here?
Answer: Its activity change, negative = inhibition is -3.82% (inactive).

Question: With `Cc1ccccc1COc1ccc(/C(O)=C2/C(=O)C(=O)N(CCCn3ccnc3)C2c2ccco2)cc1` (stereo not given) as the compound, how does the activity change, negative = inhibition read?
Answer: Its activity change, negative = inhibition is 10.8% (inactive).

Question: Which activity change, negative = inhibition does the source give for `CC(C)(C)c1ccc(C(=O)C=[N+]=[N-])cc1` here?
Answer: The activity change, negative = inhibition was 1.56% (inactive).

Question: With `O=C(CN1C(=O)c2ccccc2C1=O)NCc1ccccn1` as the compound, how does the activity change, negative = inhibition read?
Answer: Its activity change, negative = inhibition is 16.6% (inactive).

Question: With `C=CCNc1sc(C(=O)C2CC2)c(N)c1C#N` as the compound, how does the activity change, negative = inhibition read?
Answer: The activity change, negative = inhibition was 4.81% (inactive).

Question: With `CC(C)Cc1nc(N2CCOCC2)c(C#N)c2c1COC(C)(C)C2` as the compound, how does the activity change, negative = inhibition read?
Answer: The activity change, negative = inhibition was -9.76% (inactive).

Question: For `CC(=O)Nc1cc2c(cc1Br)OCCO2`, which activity change, negative = inhibition is on record?
Answer: The activity change, negative = inhibition was -0.709% (inactive).

Question: For `CC(NC(=O)Nc1ncccn1)(C(F)(F)F)C(F)(F)F`, which activity change, negative = inhibition is on record?
Answer: Its activity change, negative = inhibition is 1.67% (inactive).

Question: For `CC1(C)Cc2c(sc3ncn4nnnc4c23)CO1`, which activity change, negative = inhibition is on record?
Answer: Its activity change, negative = inhibition is 0.343% (inactive).

Question: For `CC[C@H](C)[C@@H]1O[C@]2(CC[C@@H]1C)C[C@H]1C[C@H](CC=C(C)[C@@H](O[C@@H]3C[C@H](OC)[C@H](O[C@@H]4C[C@H](OC)[C@H](O)[C@H](C)O4)[C@H](C)O3)[C@@H](C)C=CC=C3CO[C@@H]4[C@@H](O)C(C)=C[C@@H](C(=O)O1)[C@]34O)O2`, which activity change, negative = inhibition is on record?
Answer: Its activity change, negative = inhibition is -35.3% (inactive).

Question: For `OCCNc1ncnc2c1c(-c1ccccc1)c(-c1ccccc1)n2Cc1ccco1`, which activity change, negative = inhibition is on record?
Answer: The activity change, negative = inhibition was -23.1% (inactive).

Question: With `COc1ccccc1C1C(C#N)=C(N)Oc2cc(C)n(Cc3ccccn3)c(=O)c21` (stereo not given) as the compound, how does the activity change, negative = inhibition read?
Answer: The activity change, negative = inhibition was -9.78% (inactive).

Question: With `CCc1nnc(NC(=O)c2c(O)c3c([nH]c2=O)CCCC3)s1` as the compound, how does the activity change, negative = inhibition read?
Answer: The activity change, negative = inhibition was 15.9% (inactive).

Question: With `COc1nc(NS(=O)(=O)c2ccc(C)cc2)nc(C)c1Cl` as the compound, how does the activity change, negative = inhibition read?
Answer: The activity change, negative = inhibition was -25.4% (inactive).

Question: Which activity change, negative = inhibition does the source give for `COc1cc(C(=O)NCC(=O)n2nc(C)cc2C)cc(OC)c1OC` here?
Answer: The activity change, negative = inhibition was -4.87% (inactive).

Question: Which activity change, negative = inhibition does the source give for `COc1cc(S(=O)(=O)N2CCN(C)CC2)c(OC)cc1Br` here?
Answer: Its activity change, negative = inhibition is -13.8% (inactive).

Question: With `Cc1cc(=O)[nH]c(COc2ccccc2)n1` as the compound, how does the activity change, negative = inhibition read?
Answer: Its activity change, negative = inhibition is -7.86% (inactive).

Question: Which activity change, negative = inhibition does the source give for `Cn1c(=O)c2c(nc(Br)n2CCSc2nc3ccccc3o2)n(C)c1=O` here?
Answer: Its activity change, negative = inhibition is 1.98% (inactive).

Question: Which activity change, negative = inhibition does the source give for `CCOc1cccc(-c2nnc3sc(-c4ccco4)nn23)c1` here?
Answer: Its activity change, negative = inhibition is 18.2% (inactive).

Question: For `O=C1CC(NCc2ccc3c(c2)OCO3)C(=O)N1Cc1ccc2c(c1)OCO2` (stereo not given), which activity change, negative = inhibition is on record?
Answer: The activity change, negative = inhibition was 15.6% (inactive).

Question: For `CC(C)(C)NCc1cc2ccccc2[nH]c1=O`, which activity change, negative = inhibition is on record?
Answer: The activity change, negative = inhibition was -24.2% (inactive).

Question: For `C=CCn1c(SCC(=O)NC23CC4CC(CC(C4)C2)C3)nc(O)cc1=O`, which activity change, negative = inhibition is on record?
Answer: Its activity change, negative = inhibition is -3.75% (inactive).

Question: For `COc1ccc(NCc2cc3ccccc3[nH]c2=O)cc1`, which activity change, negative = inhibition is on record?
Answer: Its activity change, negative = inhibition is -19.9% (inactive).

Question: Which activity change, negative = inhibition does the source give for `O=C(CN1CCc2[nH]c3ccccc3c2C1)N1CCCCC1` here?
Answer: Its activity change, negative = inhibition is -20.1% (inactive).

Question: Which activity change, negative = inhibition does the source give for `CN1CCN(/C=N/c2sc3c(c2C#N)CCCCC3)CC1` here?
Answer: The activity change, negative = inhibition was 11.9% (inactive).

Question: For `Cc1c(C(=O)O)sc(=S)n1-c1ccccc1`, which activity change, negative = inhibition is on record?
Answer: The activity change, negative = inhibition was 2.74% (inactive).

Question: For `CC(C)c1nc2n[nH]c(N)c2c2c1CCC2`, which activity change, negative = inhibition is on record?
Answer: Its activity change, negative = inhibition is 9.31% (inactive).

Question: Which activity change, negative = inhibition does the source give for `CC(NC(=O)NCCCn1ccnc1)(C(F)(F)F)C(F)(F)F` here?
Answer: The activity change, negative = inhibition was -6.4% (inactive).

Question: Which activity change, negative = inhibition does the source give for `COc1ccc(OC)c2c1CCC2=O` here?
Answer: Its activity change, negative = inhibition is -3.76% (inactive).

Question: With `Nc1ccc2oc3ncccc3c(=O)c2c1` as the compound, how does the activity change, negative = inhibition read?
Answer: Its activity change, negative = inhibition is 10.7% (inactive).

Question: Which activity change, negative = inhibition does the source give for `Cc1nc(NS(=O)(=O)c2ccccc2)sc1NC(=O)OCCN(C)C` here?
Answer: The activity change, negative = inhibition was 13.4% (inactive).
